Hit rate of the full screen: of about 5,500 compounds, about 2,000 (36%) were called active. Another 18% or so got no clear call; they are omitted. No stated cut-off is given here; in the data, active means normalized growth mostly below about 0.91 (no sharp cut-off); inconclusive means no clear call, values can overlap the other calls; inactive means mostly above about 0.92. Some of the results follow.
Assay: chemical genetic growth profiling, strain panel (AID 1159580);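 further: tested at 20 µM; growth read once vehicle control cultures reached saturation at 30 °C; 1 = growth at the plate median or of vehicle wells; lower values mean less growth of the strain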
Conditions: S. cerevisiae deletion strains, growth OD

Measured: normalized growth

C[C@]12CCC(=O)C=C1CC[C@@H]1[C@@H]2C(=O)C[C@@]2(C)[C@H]1CC[C@]2(O)C(=O)CO
inactive: locus YAL040C, strain CLN3, active compounds read low 0.957 | locus YCL061C, strain MRC1 (second series), active compounds read low 0.993 | locus YDR150W, strain NUM1, active compounds read low 1 | locus YDR363W, strain ESC2, active compounds read low 0.986 | locus YER002W, strain NOP16, active compounds read low 0.966 | locus YNL128W, strain TEP1, active compounds read low 0.978 | locus YNL153C, strain GIM3, active compounds read low 0.979 | locus YNL175C, strain NOP13, active compounds read low 0.982 | locus YNL197C, strain WHI3, active compounds read low 0.942 | locus YNL224C, strain SQS1, active compounds read low 0.983 | locus YNL322C, strain KRE1, active compounds read low 0.988 | locus YOR083W, strain WHI5 (second series), active compounds read low 0.94 | locus YPL241C, strain CIN2, active compounds read low 0.995
